Laboratory results published in the OligoGym collection.

What follows are sequences tested against SLMAP (assay: pooled miR-30 sensor sort-seq; sequence = guide strand). Conditions: shRNA.
Note: reference of the scale not given here.

Question: For TTCACTGTCCTTCTCCTCCCGG, which sensor-assay potency score (higher = more potent) is on record?
Answer: -0.623

Question: How did the sensor-assay potency score (higher = more potent) turn out when TTGAAGATAAAACTTGCCCGTC was run?
Answer: 0.116

Question: TTTGTTTACTTGTTCTAGCTAG was tested. Which sensor-assay potency score (higher = more potent) did it give?
Answer: 0.257

Question: With TCAACTTCTCTAGTTCACCTTG as the sequence, how does the sensor-assay potency score (higher = more potent) read?
Answer: 0.0522

Question: With TAACTTTCCGTGTATTCTCTGT as the sequence, how does the sensor-assay potency score (higher = more potent) read?
Answer: -0.472

Question: For TATTCTTGTACTTCTGCTGTTT, which sensor-assay potency score (higher = more potent) is on record?
Answer: -0.0967

Question: With TAAGAGTCTATCTTCATCTATT as the sequence, how does the sensor-assay potency score (higher = more potent) read?
Answer: -0.538

Question: TTCATCTCTAGTACTTGTGATT was tested. Which sensor-assay potency score (higher = more potent) did it give?
Answer: -0.717

Each sequence was assayed against SMAD4 in the same assay as above. Conditions: shRNA.

Question: TTTGAATTGAATGTCCTTCAGT was tested. Which sensor-assay potency score (higher = more potent) did it give?
Answer: -0.388

Question: Which sensor-assay potency score (higher = more potent) does the source give for TACATTCCAACTGCACACCTTT here?
Answer: -0.752

Question: How did the sensor-assay potency score (higher = more potent) turn out when TAACTCTGTACAAAGACCGCGT was run?
Answer: 0.679

Question: TTCTTAGCAACCAACCTTGTGC was tested. Which sensor-assay potency score (higher = more potent) did it give?
Answer: -0.338

Question: TTAACTTTGAGAACTTCTCTGC was tested. Which sensor-assay potency score (higher = more potent) did it give?
Answer: 0.783

Question: How did the sensor-assay potency score (higher = more potent) turn out when TTACTTGTTGGTGTATTCGTAA was run?
Answer: -0.078

Question: With TTGTATTTTGTAGTCCACCATC as the sequence, how does the sensor-assay potency score (higher = more potent) read?
Answer: -1.39

Question: With TTCCAGGTGATACAACTCGTTC as the sequence, how does the sensor-assay potency score (higher = more potent) read?
Answer: -1.63

Question: For TTAGGTAGAGTGACGCTGCTTT, which sensor-assay potency score (higher = more potent) is on record?
Answer: 0.626

Question: For TTACAATACATTATTAACTTAC, which sensor-assay potency score (higher = more potent) is on record?
Answer: -0.987

Question: For TAGAATGATATACATATCGATG, which sensor-assay potency score (higher = more potent) is on record?
Answer: -1.35

Question: TTAGCAACCAACCTTGTGCCTA was tested. Which sensor-assay potency score (higher = more potent) did it give?
Answer: -0.621
